We go through 10 compounds from PubChem BioAssay (NCI).

Compounds without any hit were thinned out: in the full panel of roughly 83,000, 20% have a hit.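 Testing used 96-well plates and a 48-hour single-concentration exposure. Example: -40 means 40% of the starting cells died.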 Unmarked numbers belong to inactive results. Active and inactive are the calls of the source. Rule for the calls: active = growth percent below 10; inactive = the rest.

Test systems include HCT-15 colon; SNB-75 CNS; SNB-19 CNS; U251 CNS; PC-3 prostate; SK-MEL-5 melanoma; UACC-62 melanoma; LOX IMVI melanoma; SK-MEL-28 melanoma; EKVX NSCLC; SN12C renal; UO-31 renal; TK-10 renal; ACHN renal; CAKI-1 renal; SK-MEL-2 melanoma; A498 renal; CCRF-CEM leukemia; MOLT-4 leukemia.
Common to all, as to assay: NCI-60 one-dose screen, 48 h (100 = growth as untreated, 0 = no growth, -100 = all killed)
Holding throughout (details): 10 µM unless noted

Turning to `COc1ccc2nc(-c3ccc(-c4noc(-c5cc(OC)c(OC)c(OC)c5)n4)cc3)[nH]c2c1`, the growth in the assay on HCT-15 colon is 30.2%; in the assay on SNB-75 CNS, 35.4%; in the assay with SNB-19 CNS, 76.8%; with U251 CNS it was 25.1%; in the assay on PC-3 prostate, 95.2%; with SK-MEL-5 melanoma it was 45%. The growth is 99.8% with UACC-62 melanoma; 67.5% in the assay with LOX IMVI melanoma; 51.3% in the assay with SK-MEL-28 melanoma; 91.9% in the assay on EKVX NSCLC; 80.7% in the assay with SN12C renal; 108% in the assay with UO-31 renal. For the same compound, the growth was 102% with TK-10 renal, 97.9% with ACHN renal and 96.5% with CAKI-1 renal.
Regarding `O=C1c2cccc3c(-c4ccc5c(c4)ncn5C4CCCCC4)ccc(c23)C(=O)N1CCO`, the growth was 98.5% with HCT-15 colon; 98.1% in the assay with SNB-19 CNS; 93.2% in the assay on U251 CNS; 85% in the assay on PC-3 prostate; 62% in the assay with SK-MEL-5 melanoma; 74.4% in the assay on UACC-62 melanoma. Moreover, the growth is 87.4% in the assay with LOX IMVI melanoma; 116% in the assay on SK-MEL-28 melanoma; 89.5% in the assay with SK-MEL-2 melanoma; 76.4% in the assay on EKVX NSCLC; 93.8% in the assay on SN12C renal; 62.1% in the assay with UO-31 renal. Besides, the growth with TK-10 renal was 101%; in the assay on ACHN renal, 94.7%; with CAKI-1 renal, 77.5%; in the assay on A498 renal it was 103%; in the assay on CCRF-CEM leukemia it was 79%; in the assay on MOLT-4 leukemia, 71.9%.
`c1ccc2c(-c3nccs3)c[nH]c2c1`: the growth in the assay with HCT-15 colon was 94.3%; in the assay on SNB-75 CNS, 90.7%; in the assay with SNB-19 CNS, 98.1%; in the assay with U251 CNS, 103%; in the assay with PC-3 prostate, 81.5%; in the assay on SK-MEL-5 melanoma, 95.3%. For the same compound, the growth is 93.5% in the assay on UACC-62 melanoma; 99.7% with LOX IMVI melanoma; 100% with SK-MEL-28 melanoma; 112% in the assay on SK-MEL-2 melanoma; 88.6% with EKVX NSCLC; 98.3% with SN12C renal. For the same compound, the growth is 85.1% in the assay with UO-31 renal; 84.4% with TK-10 renal; 97.6% with ACHN renal; 95.6% with CAKI-1 renal; 111% in the assay with CCRF-CEM leukemia; 91.8% with MOLT-4 leukemia.
On to `CC(=O)O[C@@H]1C2CCC3C(CC[C@@]4(C)C3CC[C@@H]4C(C)N(C)C)[C@@]2(C)CC[C@@H]1NC(=O)C=C(C)C` (some centres undefined), for which the growth with HCT-15 colon is -58.1% (active); with SNB-75 CNS, 12%; in the assay with SNB-19 CNS, 65.6%; with U251 CNS, 14.9%; in the assay on PC-3 prostate, 10.5%; in the assay with SK-MEL-5 melanoma, -93.1% (active). In addition, the growth in the assay with UACC-62 melanoma is -49.9% (active); in the assay on LOX IMVI melanoma, -43.5% (active); in the assay on SK-MEL-28 melanoma, -91.7% (active); with SK-MEL-2 melanoma, 31.9%; with EKVX NSCLC it was 30.8%; with SN12C renal it was 32.7%. Further, the growth was 6.19% (active) with UO-31 renal; 47.2% with TK-10 renal; 25.4% in the assay with ACHN renal; -6.25% (active) in the assay with CAKI-1 renal; 60.6% with A498 renal; -12% (active) in the assay with CCRF-CEM leukemia. The growth in the assay on MOLT-4 leukemia is -50.6% (active).
As for `O=C(/C=C/c1c(-c2ccc(Cl)cc2)nn(-c2ccccc2)c1C(F)(F)F)c1ccc(Cl)cc1`, the growth in the assay with HCT-15 colon was 77.7%; with SNB-75 CNS, 86.1%; with SNB-19 CNS it was 96.1%; with U251 CNS, 86.3%; in the assay on PC-3 prostate it was 92.2%; in the assay on SK-MEL-5 melanoma, 85.3%. The growth in the assay on UACC-62 melanoma was 82.5%; with LOX IMVI melanoma, 75%; in the assay with SK-MEL-28 melanoma, 103%; in the assay on SK-MEL-2 melanoma it was 89%; in the assay with EKVX NSCLC it was 94.8%; with SN12C renal it was 88.1%. For the same compound, the growth with UO-31 renal is 74.1%; with ACHN renal, 90.7%; in the assay with CAKI-1 renal it was 90%; with A498 renal it was 87.6%; in the assay with CCRF-CEM leukemia it was 85.6%.
With `CNC(=O)c1cc(Cn2nc(C)c(NC(=O)Nc3ccc(Cl)c(C(F)(F)F)c3)c2C)ccn1`, the growth with HCT-15 colon is 98%; in the assay with SNB-75 CNS, 68%; in the assay with SNB-19 CNS it was 103%; with U251 CNS, 86.7%; in the assay on PC-3 prostate it was 79.4%; with SK-MEL-5 melanoma, 91.8%. Moreover, the growth with UACC-62 melanoma is 93.7%; with LOX IMVI melanoma, 98%; in the assay on SK-MEL-28 melanoma it was 107%; in the assay on SK-MEL-2 melanoma, 82.3%; in the assay on EKVX NSCLC, 102%; in the assay on SN12C renal, 98.6%. Further, the growth with UO-31 renal was 90.5%; in the assay on TK-10 renal, 103%; in the assay with ACHN renal it was 97.9%; in the assay on CAKI-1 renal it was 93.6%; in the assay with CCRF-CEM leukemia, 92.1%; in the assay with MOLT-4 leukemia, 90.8%.
Consider `NNC(=O)c1ccc(-n2nc(-c3ccccc3)c3ccccc32)cc1`, for which the growth in the assay with HCT-15 colon is 57.6%; with SNB-75 CNS it was 53.6%; in the assay with U251 CNS it was 22.6%; with PC-3 prostate it was 69.4%; in the assay on SK-MEL-5 melanoma it was 84.5%; in the assay on UACC-62 melanoma, 80.7%. Also, the growth with LOX IMVI melanoma was 68.2%; in the assay on SK-MEL-28 melanoma it was 83.9%; in the assay with SK-MEL-2 melanoma, 79.3%; in the assay with EKVX NSCLC, 63.4%; in the assay with SN12C renal, 75.1%; in the assay with UO-31 renal, 68%. Moreover, the growth in the assay on TK-10 renal is 110%; in the assay on ACHN renal it was 85.6%; in the assay with A498 renal, 75%; in the assay with CCRF-CEM leukemia, 37.2%; in the assay on MOLT-4 leukemia, 74.8%.
As for `COc1cc(/C=C\c2cc(OC)c(OC)c(OC)c2)cc(N)c1OC`, the growth is 70% with HCT-15 colon; 78.7% with SNB-75 CNS; 88.6% in the assay with SNB-19 CNS; 91.2% with U251 CNS; 82.1% in the assay with PC-3 prostate; 86.7% with SK-MEL-5 melanoma. The growth is 74.7% in the assay with UACC-62 melanoma; 86.8% with LOX IMVI melanoma; 97.6% with SK-MEL-28 melanoma; 74.2% in the assay on SK-MEL-2 melanoma; 94.1% in the assay with EKVX NSCLC; 93.4% in the assay with SN12C renal. Besides, the growth is 69% with UO-31 renal; 105% in the assay with ACHN renal; 56.4% in the assay with CAKI-1 renal; 76.5% with A498 renal; 74% with CCRF-CEM leukemia; 93.1% in the assay with MOLT-4 leukemia.
For the compound `Nc1c(C(=O)Nc2ccnc3ccccc23)sc2nc3c(cc12)CN(Cc1ccccc1)CC3`, the growth with HCT-15 colon was 69.9%; with SNB-75 CNS, 110%; in the assay with SNB-19 CNS, 83.7%; in the assay on U251 CNS it was 98%; in the assay with SK-MEL-5 melanoma, 9.7% (active); in the assay with UACC-62 melanoma, 49.4%. Further, the growth is 69.6% with LOX IMVI melanoma; 102% in the assay on SK-MEL-28 melanoma; 66.1% with EKVX NSCLC; 74.6% with SN12C renal; 62.2% in the assay on UO-31 renal; 102% in the assay on TK-10 renal. Besides, the growth in the assay with ACHN renal was 68.4%; in the assay with CAKI-1 renal, 74.7%; with CCRF-CEM leukemia, 26.1%; in the assay with MOLT-4 leukemia, 18.2%.
Regarding `COc1cc2c(=O)n(CCN)c3c4cc5c(cc4ccc3c2cc1OC)OCO5`, the growth was -75.5% (active) in the assay on HCT-15 colon; 43.7% with SNB-75 CNS; -67.1% (active) in the assay on SNB-19 CNS; -74.4% (active) with U251 CNS; -60.1% (active) in the assay with PC-3 prostate; -78.8% (active) in the assay on SK-MEL-5 melanoma. Besides, the growth in the assay with UACC-62 melanoma was -12.5% (active); in the assay with LOX IMVI melanoma it was -76.7% (active); in the assay with SK-MEL-28 melanoma, -71.2% (active); in the assay on SK-MEL-2 melanoma, 47.2%; with EKVX NSCLC, 52.7%; in the assay with SN12C renal, -69.3% (active). For the same compound, the growth in the assay with UO-31 renal was -84.8% (active); in the assay with TK-10 renal, 42.7%; in the assay with ACHN renal, -10.5% (active); in the assay with CAKI-1 renal, 18.6%; in the assay with CCRF-CEM leukemia it was -19% (active); in the assay on MOLT-4 leukemia, -26% (active).
